Results from PubChem BioAssay (NCI).
Compounds without any hit were thinned out: in the full panel of roughly 79,000, 15% have a hit. Unmarked numbers belong to inactive results. Active and inactive are the calls of the source. Cut-off read from the data, not from the text of the source: active = growth inhibition above about 70%; inactive = the rest.

How the values were obtained:
[1] = NCI Yeast Anticancer Drug Screen. Data for the rad50 strain (AID 155);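 note: 0% = growth of vehicle-only cultures of the same strain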; conditions: S. cerevisiae rad50 strain growth inhibition, stronger effect = higher value
Outline: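 Relative growth inhibition (compound vs vehicle) was measured in yeast with a defined repair-gene alteration.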

[2] = NCI Yeast Anticancer Drug Screen. Data for the mec2-1 strain (AID 157); conditions: S. cerevisiae mec2-1 strain, stronger effect = higher value
Outline: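 Readout is yeast growth inhibition, normalised to vehicle-treated controls, in the mec2-1 strain exposed to compound.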

[3] = NCI Yeast Anticancer Drug Screen. Data for the sgs1 mgt1 strain (AID 161);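 note: 0% = growth of cultures given vehicle only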; conditions: S. cerevisiae sgs1 mgt1 strain, stronger effect = higher value
Outline: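 Compounds are added to genetically altered yeast, and growth is compared with cultures given vehicle alone to give percent inhibition.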

[4] = NCI Yeast Anticancer Drug Screen. Data for the cln2 rad14 strain (AID 165);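 note: 0% = growth equal to vehicle treated cultures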; conditions: S. cerevisiae cln2 rad14 strain, stronger effect = higher value
Outline: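 Relative to vehicle controls, growth inhibition of compound-treated cln2 rad14 yeast was recorded.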

[5] = NCI Yeast Anticancer Drug Screen. Data for the bub3 strain (AID 167); conditions: S. cerevisiae bub3 mutant strain, stronger effect = higher value
Outline: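 Screening used yeast with an engineered genetic alteration affecting cell cycle control. Compound-exposed cultures were compared with vehicle cultures, and reduced growth was taken as inhibition.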

[6] = NCI Yeast Anticancer Drug Screen. Data for the mlh1 rad18 strain (AID 175); conditions: S. cerevisiae mlh1 rad18 strain growth inhibition, stronger effect = higher value
Outline: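 Test agents were incubated with a yeast strain of defined genotype (DNA damage repair defect). Inhibition of growth was derived by comparison with vehicle-exposed cultures.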

[7] = at 5.0 µM (retest, dose inferred, filed as 0.5)
[8] = at 50.0 µM (retest, dose inferred, filed as 5.0)

Structure (SMILES)	growth inhibition [1, 7]	growth inhibition [1, 8]	growth inhibition ([1]; at 50.0 µM)	growth inhibition [2, 7]	growth inhibition [2, 8]	growth inhibition ([2]; at 50.0 µM)	growth inhibition [3, 7]	growth inhibition [3, 8]	growth inhibition ([3]; at 50.0 µM)	growth inhibition [4, 7]	growth inhibition [4, 8]	growth inhibition ([4]; at 50.0 µM)	growth inhibition [5, 7]	growth inhibition [5, 8]	growth inhibition ([5]; at 50.0 µM)	growth inhibition [6, 7]	growth inhibition [6, 8]	growth inhibition ([6]; at 50.0 µM)
COc1ccc2ccc(OC)c(C=O)c2c1	-158%	-119%	97.5% (active)	-50%	-111%	10.2%	-65%	-60%	-1%	-63%	-58%	-28.2%	-67%	-74%	-25.6%	-144%	-107%	63.5%
COc1ccc(C2Cc3cc(OC)ccc3C2=O)cc1 (stereo not given)	13%	94% (active)	45.5%	9%	98% (active)	29.4%	17%	95% (active)	56.5%	19%	95% (active)	23.6%	32%	97% (active)	96% (active)	10%	97% (active)	57.4%
C/C(CCC(=O)O)=N/Nc1ccc(C(=O)O)cc1	11%	74% (active)	66%	0%	71% (active)	5.4%	1%	64%	17.9%	7%	91% (active)	5.85%	2%	91% (active)	31.4%	5%	89% (active)	23.7%
Cc1cc(N=NC(N)=S)c2ccccc2c1O	4%	22%	76.2% (active)	-3%	1%	24.9%	-5%	16%	6.7%	-2%	-23%	-22.1%	2%	15%	37.2%	-40%	-1%	53.8%
O=S(=O)(CCCl)Cc1ccccc1	-145%	-144%	5.2%	-45%	-39%	-0.4%	-61%	-37%	14%	-50%	-50%	10.7%	-69%	-66%	10.7%	-144%	-100%	10.8%
OCCN=Cc1cccs1	1%	3%	8.85%	-2%	5%	2.8%	-1%	2%	2.05%	0%	1%	13.7%	1%	2%	8.25%	-25%	5%	3.4%
CCC[CH2][Sn]([CH2]CCC)([O]C(=O)c1ccc(C)c(N)c1)[O]C(=O)c1ccc(C)c(N)c1	98% (active)	98% (active)	91.7% (active)	92% (active)	92% (active)	92% (active)	96% (active)	96% (active)	92.5% (active)	96% (active)	96% (active)	91.3% (active)	90% (active)	90% (active)	89% (active)	97% (active)	97% (active)	87.5% (active)
CCCC/C=C(/CCCNCCc1ccccc1)[Si](C)(C)C	88% (active)	98% (active)	90.4% (active)	90% (active)	99% (active)	93% (active)	98% (active)	99% (active)	93.4% (active)	89% (active)	99% (active)	91.5% (active)	98% (active)	99% (active)	91.5% (active)	97% (active)	99% (active)	90.9% (active)
CCCCCCCCCCCCCCC(C(=O)O)S(=O)(=O)O (stereo not given)	0%	85% (active)	98.9% (active)	-1%	58%	99.7% (active)	-3%	69%	87% (active)	-2%	70% (active)	95.7% (active)	-4%	66%	99.6% (active)	0%	83% (active)	99.6% (active)
NNC(=O)c1ccc(N)cc1O	-1%	-5%	-13.6%	-3%	-1%	-13.8%	-2%	-3%	-29.2%	-2%	-11%	75.1% (active)	-1%	-1%	-3.65%	0%	-4%	1.8%
